The campaign covered roughly 480,000 compounds. About 740 (0.15%) were called active. The list comes from a sample in which actives are over-represented; it also holds similar structures and randomly drawn compounds. Unmarked numbers belong to inactive results. Cut-off read from the data, not from the text of the source: active = activity change below about -30%; inconclusive = mostly about -25% to -30%; inactive = weaker than that.
target: L-lactate dehydrogenase A chain (Homo sapiens) (UniProt P00338); test: qHTS assay for inhibitors of human lactate dehydrogenase; details: purified LDHA, NADH/diaphorase-resazurin fluorescence; hits give low values;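 note: values are at about 110 or 230 µM; plate controls were DMSO wells for no effect and wells without enzyme for full effect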
Text: LDH is a key glycolytic enzyme that catalyzes the final step in the glycolytic pathway, reducing pyruvate to lactate and regenerating NAD+ equivalents necessary for continued glycolysis. LDHA has been linked to the carcinogenesis and malignancy in numerous forms of cancers and many other diseases. Consequently, both pharma and academia have invested in significant research efforts to identify small molecule therapeutics. Such attempts have been stalled or abandoned due to limited success in discovering potent and drug-like inhibitors that can be utilized to validate LDHA in vivo as a drug target, a necessary step toward advancing such a molecule towards the clinic Towards this goal we designed and performed a quantitative high-throughput screening (qHTS) campaign to discover novel compounds that are potent inhibitors of LDHA enzyme activity and cancer cell line growth.
The assay was optimized to 1536-well plates. Briefly, 3 µL of human lactate dehydrogenase 5 (#A38558H, Meridian Life Science, Inc., Memphis, TN) in LDH assay buffer (200 mM Tris HCl pH 7.4, 100 microM EDTA and 0.01% Tween-20) was added to a black solid bottom 1536-well assay plate (Greiner Bio-One) using a BioRAPTR FRD dispenser (Beckman Coulter, Brea, CA). A 1536-well pintool dispenser outfitted with 20 nL pins (Wako Automation, San Diego, CA) was used to transfer 23 nL of DMSO-solubilized compound (both library and vehicle controls) to each 1536-well assay plate. Following compound transfer, 1 µL of substrate solution containing NADH and sodium pyruvate (Sigma-Aldrich, St. Louis, MO) in LDH assay buffer was dispensed via BioRAPTR FRD to initiate the reaction. Final concentrations in the 4 microL reaction volume were 2 nM LDHA enzyme, 0.06 mM NADH and 0.2 mM sodium pyruvate. Following a 5 minute incubation period at room temperature, 1 µL of detection reagent (C. kluyveri diaphorase (Sigma-Aldrich) and resazurin sodium salt (Sigma-Aldrich) in LDH assay buffer) was added to a total volume of 5 µL. Final concentrations of detection reagents were 0.133 mg/mL diaphorase and 37 µM resazurin. Plates were immediately transferred to a ViewLux microplate imager (PerkinElmer, Waltham, MA), and any resulting resorufin fluorescence was measured (ex540, em590 nm) at 0 and 20 minutes. Fluorescence was normalized using enzyme-free and DMSO-treated control wells on each plate.

Structure (SMILES) | activity change
Cc1cccc(/C=C/C(=O)c2cccs2)c1 | 7.28%
CC1=C(C(=O)Nc2cccc(C)c2C)C(c2ccc(C)cc2)NC(=O)N1 (stereo not given) | -9.14%
O=c1[nH]c(=O)n(Cc2ccco2)c2c1C(C(F)(F)F)(C(F)(F)F)N=C(c1ccco1)N2 | -12.6%
CC(=O)[C@@H]1SC(N)=C(C#N)[C@H]1c1cccs1 | 12.5%
Cc1nc(-c2ccc(F)cc2)c(CC(=O)Nc2cc(S(=O)(=O)N3CCCCC3)ccc2C)s1 | -0.452%
COc1ccc(C(=O)Nc2oc3ccc(Cl)cc3c(=O)c2-c2ccc3c(c2)OCO3)cc1 | -4.91%
CC(Sc1nc2cc(S(=O)(=O)N3CCCCC3)ccc2o1)C(=O)Nc1cccc(Cl)c1 (stereo not given) | 6.97%
O=C(NCc1nc(-c2ccc(Cl)cc2)no1)c1cc2ccccc2o1 | 0.842%
N#Cc1cc(NCC(=O)N2CCNC2=O)ccc1Cl | -31.1% (active)
c1ccc(Oc2ncnc3scc(-c4ccc(-c5ccccc5)cc4)c23)cc1 | 2.38%
Cc1cc(C)c(S(=O)(=O)c2ccccc2)c(OC(=O)c2c(F)cccc2Cl)n1 | -58% (active)
Cc1cc(/C=C(/C#N)c2nc3ccccc3n2C)cc(C)c1O | -32.2% (active)
CC1=C/C(=N\NC(N)=S)C(C)C1 (stereo not given) | 1.95%
Cc1ccc(NC(=O)C(Sc2nnnn2C2CCCC2)c2ccccc2)cc1 (stereo not given) | 11.6%
CCCn1nc(C(=O)N(C)Cc2ccc(OCC)cc2)c2ccccc2c1=O | -4.2%
CCC(CC)(Cc1nc2ccccc2s1)C(=O)Nc1ccc(N2CCOCC2)cc1 | 5.36%
O=S(=O)(Cc1nnnn1-c1ccc(Br)cc1)c1ccc(F)cc1 | -2.83%
NS(=O)(=O)c1ccc(N2C(=O)C3C4CC(C(Br)C4Br)C3C2=O)cc1 (stereo not given) | -58.8% (active)
Cc1ccc(C)c(N2CCN(C(=O)CCS(=O)(=O)c3cccc4nsnc34)CC2)c1 | 0.345%
CCN(CC(=O)Nc1ccc(S(=O)(=O)N2CCCC2)cc1)CC(=O)Nc1cccc(OC)c1 | -38.2% (active)

Structure (SMILES) | activity change
Cc1cc(OC(=O)c2c(Cl)cccc2Cl)nc(C)n1 | -6.35%
Cc1ccc(/C=C(/C#N)C(=O)c2ccsc2)cc1C | 4.55%
Cc1c(C(=O)C(=O)NC(C)c2ccccc2)c2ccccc2n1C (stereo not given) | -3.86%
CCOC(=O)C1=C(CN2CCN(C(=O)OC(C)(C)C)CC2)NC(=O)NC1c1ccccc1OCC (stereo not given) | -21.6%
O=C1CCCC2=C1C(c1ccc(C(=O)O)cc1)c1c([nH]n(-c3ccccc3)c1=O)N2 (stereo not given) | 14.2%
Cc1nn(CC(=O)Nc2ccc3c(c2)nc2n3CCN(C)C2)c(=O)c2ccccc12 | 2.93%
CCCc1cc(=O)oc2cc(OC(C)C(=O)Nc3cccc(C(C)=O)c3)ccc12 (stereo not given) | 1.35%
CC(=O)NC(Cc1c[nH]c2ccccc12)C(=O)N1CCC1 (stereo not given) | -6.31%
Cc1ccsc1/C=N/n1c(=S)[nH]nc(C)c1=O | -32.7% (active)
O=C(O)c1cc(NC(=O)c2ccc(Cl)s2)cc(C(=O)O)c1 | -9.52%
Fc1ccc(OCc2nn3c(CSc4ccccc4)nnc3s2)cc1 | -2.81%
CCCOc1ccc(N2C(=O)CC(N(CCc3ccc(S(N)(=O)=O)cc3)C(C)=O)C2=O)cc1 (stereo not given) | -18%
COc1ccc(-c2nc(=N)sn2-c2ccccc2)cc1 | -63.7% (active)
O=C(Nc1ccc(N2CCOCC2)cc1)c1ccc2c(c1)S(=O)(=O)c1ccccc1C2=O | 0.869%
c1ccc(COc2ccc(CNc3ccccc3)cc2)cc1 | -2.65%
CC(NC(=O)c1nccnc1N)c1ccco1 (stereo not given) | -5.25%
CC(C)(C)c1ccc(/C=N/NC(=O)c2ccccc2)cc1 | 12.2%
CC(N)c1cccc([N+](=O)[O-])c1 (stereo not given) | 8.12%
COc1cc(Cl)c(C)cc1NC(=O)C(C)N1CCN(CCc2ccccc2)CC1 (stereo not given) | -11.8%
CC1(C)CC(N2CCN(C(c3ccccc3)c3ccccc3)CC2)=CC(=[N+]2CCCCC2)C1 | -64.6% (active)

Structure (SMILES) | activity change
CCCCn1c(=O)[nH]c(=O)c2c1nc(COC(=O)C1(C#N)CCCC1)n2C | -5.02%
COc1ccc(OC)c(C2C(C#N)=C(N)Oc3cc(O)ccc32)c1 (stereo not given) | 6.17%
CCOC(=O)c1c(C)[nH]c(C(=O)COc2cc(Cl)ccc2Cl)c1C | -3.64%
Cc1ccccc1CC(=O)Nc1ccc(N2CCOCC2)c(Cl)c1 | -4.8%
CC(C)CCn1c(=O)[nH]c(=O)c2c3c(cnc21)C(=O)CC(c1ccc(F)cc1)C3 (stereo not given) | 8.23%
c1ccc(-c2nc(-c3ccc4c(c3)OCCCO4)cs2)nc1 | 5.7%
C=CC(=O)OCCOCCOCCOCCOC(=O)C=C | -3.09%
Cn1c(=O)c2c(ncn2CC(=O)Nc2cccc(F)c2)n(C)c1=O | 0.764%
COc1ccc(Nc2ccccc2)cc1 | 15%
CCCCCn1c(SCc2ccc(C)cc2)nc2c1c(=O)[nH]c(=O)n2C | -21.4%
N=C(N)CCl | 0.754%
CCn1c(SCC(=O)NCC(F)(F)F)nnc1-c1ccncc1 | -0.908%
CC(C)CC(NC(=O)C(c1ccccc1)c1ccccc1)c1ccccc1 (stereo not given) | -5.71%
COc1ccccc1OCCCCCCN1CCN(C)CC1 | -2.1%
COc1ccc(-c2cc(C(=O)O)c3cc(C)ccc3n2)cc1OC | 6.4%
CCc1nn2c(=O)cc(CN(CC)Cc3ccc(OCc4ccccc4)cc3)nc2s1 | -24.3%
CCCn1c(N2CCN(C(=O)c3cccc(OC)c3)CC2)nc2sc3c(c2c1=O)CCCC3 | -1.23%
Cc1nc2cc(NC(C)C(=O)Nc3ccccc3Cl)ccc2o1 (stereo not given) | -7.75%
Cc1ccc(CN2C(=O)SC(Nc3ccccc3)C2=O)cc1 (stereo not given) | -3.19%
CC(C)(C)n1nc(N)c2cc([N+](=O)[O-])ccc21 | -0.323%

Reference: PubChem BioAssay AID1347041 (National Center for Advancing Translational Sciences (NCATS), 2019)
